Compounds without any hit were thinned out: in the full panel of roughly 79,000, 15% have a hit. Unmarked numbers belong to inactive results. Active and inactive are the calls of the source. No stated cut-off is given here; in the data, active means growth inhibition above about 70%; inactive means the rest.
Key:
[1] = NCI Yeast Anticancer Drug Screen. Data for the rad50 strain (AID 155);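 further: 0% = growth of vehicle-only cultures of the same strain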; details: S. cerevisiae rad50 strain growth inhibition, active compounds read high
How it was run: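 Cells are treated with compound, grown, and their growth is then scored against vehicle-only cultures of the same repair-deficient yeast strain.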

[2] = NCI Yeast Anticancer Drug Screen. Data for the mec2-1 strain (AID 157); details: S. cerevisiae mec2-1 strain, active compounds read high
How it was run: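 Using mec2-1 yeast: add compound, measure growth, express inhibition versus vehicle-treated cultures.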

[3] = NCI Yeast Anticancer Drug Screen. Data for the sgs1 mgt1 strain (AID 161);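 further: 0% = growth of cultures given vehicle only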; details: S. cerevisiae sgs1 mgt1 strain, active compounds read high
How it was run: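 Compounds are added to genetically altered yeast, and growth is compared with cultures given vehicle alone to give percent inhibition.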

[4] = NCI Yeast Anticancer Drug Screen. Data for the cln2 rad14 strain (AID 165);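 further: 0% = growth equal to vehicle treated cultures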; details: S. cerevisiae cln2 rad14 strain, active compounds read high
How it was run: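 Yeast strain cln2 rad14, bearing defects in cell cycle control and DNA repair, serves as the test system; values reflect growth inhibition compared with vehicle.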

[5] = NCI Yeast Anticancer Drug Screen. Data for the bub3 strain (AID 167); details: S. cerevisiae bub3 mutant strain, active compounds read high
How it was run: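 Part of a panel of yeast mutants defective in DNA damage repair or cell cycle regulation. Each strain is grown with compound, and inhibition is calculated relative to solvent-treated cultures.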

[6] = NCI Yeast Anticancer Drug Screen. Data for the mlh1 rad18 strain (AID 175); details: S. cerevisiae mlh1 rad18 strain growth inhibition, active compounds read high
How it was run: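 Steps: expose repair-defective yeast to compound; measure growth; express inhibition against vehicle-treated controls.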

[7] = at 5.0 µM (retest, dose inferred, filed as 0.5)
[8] = at 50.0 µM (retest, dose inferred, filed as 5.0)

| Compound | growth inhibition [1, 7] | growth inhibition [1, 8] | growth inhibition ([1]; at 50.0 µM) | growth inhibition [2, 7] | growth inhibition [2, 8] | growth inhibition ([2]; at 50.0 µM) | growth inhibition [3, 7] | growth inhibition [3, 8] | growth inhibition ([3]; at 50.0 µM) | growth inhibition [4, 7] | growth inhibition [4, 8] | growth inhibition ([4]; at 50.0 µM) | growth inhibition [5, 7] | growth inhibition [5, 8] | growth inhibition ([5]; at 50.0 µM) | growth inhibition [6, 7] | growth inhibition [6, 8] | growth inhibition ([6]; at 50.0 µM) |
| --- | --- | --- | --- | --- | --- | --- | --- | --- | --- | --- | --- | --- | --- | --- | --- | --- | --- | --- |
| C=CC(=O)Nc1ccccc1CC(c1c[nH]c2ccccc12)c1c[nH]c2ccccc12 | 34% | 34% | 85% (active) | 26% | 26% | 73.7% (active) | 34% | 34% | 81.5% (active) | 12% | 12% | 84.3% (active) | 21% | 21% | 74.5% (active) | 27% | 27% | 76.9% (active) |
| COc1cc(Nc2ccc(Oc3ccc(O)cc3)cc2)c2ncccc2c1 | 6% | 31% | 42.5% | -12% | 51% | 53.1% | -12% | 34% | 22.4% | 2% | 22% | 57.4% | -9% | 5% | 7.85% | 14% | 59% | 76% (active) |
| Nc1ccc(CCCCCc2ccc(N)cc2)cc1 | -3% | 80% (active) | 98.6% (active) | -9% | 99% (active) | 99% (active) | 10% | 96% (active) | 98.9% (active) | 1% | 54% | 98% (active) | -6% | 83% (active) | 98.7% (active) | -1% | 98% (active) | 98.7% (active) |
| COc1cc2c(cc1C(C)C)CCC1C(C)(C#N)CCCC21C (configuration not stated) | -6% | -21% | 34.4% | 3% | -11% | 46.5% | -11% | -29% | 47.5% | 1% | -22% | 80.1% (active) | 0% | -10% | 45.1% | -3% | -29% | 88.8% (active) |
| CCCCCCCCCCC(=O)CC(=O)c1c(O)cccc1O | -14% | -1% | 1.9% | -11% | 5% | -0.35% | 10% | 5% | 2.4% | 0% | 12% | -37.5% | 12% | 17% | -1.95% | -16% | 16% | 1.5% |
| CC(C)NCC=C=Nc1ccccc1 | -11% | -32% | 45.8% | -30% | -25% | 9.45% | -8% | -21% | 43.4% | -2% | -28% | 40.5% | -26% | -82% | -5.5% | -9% | -29% | 24.2% |
| CC(C)Sc1nc(NC(=O)N(CCCl)N=O)cc(=O)[nH]1 | -12% | 26% | 13.8% | -4% | 9% | -2% | -12% | 23% | 20.4% | 8% | 12% | 5.7% | -1% | 7% | 13.2% | 2% | 74% (active) | 23.8% |
| C=C(CN(C)C)C(=O)c1ccc(OC2OC(COC(C)=O)C(OC(C)=O)C(OC(C)=O)C2OC(C)=O)cc1 (configuration not stated) | -1% | 2% | -5.65% | 0% | 5% | -18.4% | 3% | -43% | -8.8% | 7% | 2% | 10.4% | 15% | 4% | -3.75% | 5% | 2% | -18.9% |
| CC(C)CCCOC(=O)c1cc([N+](=O)[O-])cc([N+](=O)[O-])c1 | 12% | 30% | 67.8% | 2% | 27% | 53.1% | 5% | 51% | 96% (active) | 3% | 25% | 54.2% | 0% | 24% | 72.6% (active) | 3% | 70% (active) | 93.8% (active) |

From PubChem BioAssay (NCI)
